PubChem BioAssay (NCATS)
Results filed as inconclusive are left out. Active and inactive are the calls of the source. Unless noted, calls follow the shape of the full dose curve.

Key:
[1] = qHTS drug screen for cell cycle checkpoint inhibitors in PARPi-resistant BRCA-mutant ovarian cancer cell lines. (AID 1963452); conditions: PEO1/OlaR viability, CellTiter-Glo luminescence, 96 h, stronger effect = lower value
Outline: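 PEO1, PEO4 and PEO1/OlaR ovarian cancer cells, 600 per well, exposed 96 h at 37C to a dilution series. Viability read by CellTiter-Glo luminescence, normalized to DMSO and empty wells; activity summarized as Z-AUC.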

[2] = qHTS for identification of novel therapeutic agents for treatment of microphthalmiaassociated transcription factor (MiT) renal cell carcinoma (RCC) (AID 1963991); conditions: CellTiter-Glo, 48 h; for z-score: stronger effect = lower value; for Potency: active = Z-AUC below -0.8 in all three lines; also: potency is read from the fitted curve at half-maximal effect;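 as to z-score: curves scaled with 100% = DMSO viability and 0% = empty wells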
Outline: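 UOK109/UOK124/UOK145 (TFE3 fusions, three partners); 500 cells/well; MIPE v4.0, 1912 cpds, 11 conc.; 48 h, 37 C; CellTiter-Glo, 15 min RT; lum. Norm.: DMSO 100%, empty 0%.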

[3] = qHTS profiling for inhibitors of Plasmodium falciparum proliferation (AID 504749; active = well fitted inhibition curve with a large enough effect; also: potency is read from the fitted curve at half-maximal effect;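 as to activity, negative = inhibition: 0% = DMSO vehicle and full inhibition = artemisinin control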; as to all read-outs here: nearly all actives have a fitted effect of over 60% in size); conditions: P. falciparum in erythrocytes, SYBR Green DNA, 72 h; for activity, negative = inhibition: at 12.8 µM (top of the series)
Outline: (§1)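 Readout was DNA-dye fluorescence from lysed cultures, ex 485/em 535 nm. Parasitized red cells had grown 72 h with compound; data scaled between 0.29 uM artemisinin and DMSO wells and corrected using vehicle-only plates.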

3D7 = test: as above; conditions: P. falciparum in erythrocytes, SYBR Green DNA, 72 h; series mostly up to 28.7 µM
Outline: as §1

7G8 = test: as above; conditions: P. falciparum in erythrocytes, SYBR Green DNA, 72 h; series mostly up to 28.7 µM
Outline: as §1

AA1029 = test: as above; conditions: P. falciparum in erythrocytes, SYBR Green DNA, 72 h; series mostly up to 28.7 µM
Outline: as §1

AS120 = test: as above; conditions: P. falciparum in erythrocytes, SYBR Green DNA, 72 h; series mostly up to 28.7 µM
Outline: as §1

ATS189 = test: as above; conditions: P. falciparum in erythrocytes, SYBR Green DNA, 72 h; series mostly up to 28.7 µM
Outline: as §1

ATS95 = test: as above; conditions: P. falciparum in erythrocytes, SYBR Green DNA, 72 h; series mostly up to 28.7 µM
Outline: as §1

[4] = measured here: PEO1 parental Z-AUC
[5] = TFE3-RCC UOK109 viability, measured here: UOK109 Z-AUC
[6] = TFE3-RCC viability, measured here: UOK124 Z-AUC
[7] = TFE3-RCC viability, measured here: UOK145 Z-AUC

In the case of `C[C@@]1(c2cc(-c3cncnc3)c(F)cc2F)CCSC(N)=N1`, the Z-AUC [1] is reported as 0.854 (inactive), the Z-AUC [1, 4] is reported as 0.822 and the Z-AUC ([1]; measured here: PEO4 Z-AUC) is reported as 0.652.
For `Cn1cc(-c2ccc3nnc(Sc4ccc5ncccc5c4)n3n2)cn1`, the Z-AUC [1] was 1.3 (inactive), the Z-AUC [1, 4] was 1.65 and the Z-AUC ([1]; measured here: PEO4 Z-AUC) was 1.9.
For `C[C@@]1(C(=O)Nc2ccc(F)nc2)CCCN1c1nc(Nc2cc(C3CC3)[nH]n2)c2cccn2n1`, the Z-AUC [1] was 0.31 (inactive), the Z-AUC [1, 4] was 0.238 and the Z-AUC ([1]; measured here: PEO4 Z-AUC) was -0.135.
For `CN1CCC(COc2cnc(-c3cccc(Cn4nc(-c5cccc(C#N)c5)ccc4=O)c3)nc2)CC1`, the Z-AUC [1] was -0.437 (inactive), the Z-AUC [1, 4] was -0.363 and the Z-AUC ([1]; measured here: PEO4 Z-AUC) was -0.442.
For `N#CC1(c2cccc(C(=O)Nc3cc(Oc4ccc5nc(NC(=O)C6CC6)sc5n4)ccc3F)c2Cl)CC1`, the Z-AUC [1] was -0.948 (inactive), the Z-AUC [1, 4] was -1.21 and the Z-AUC ([1]; measured here: PEO4 Z-AUC) was -0.816.
For `C[C@@H]1C[C@H]2[C@@H]3CCC4=CC(=O)C=C[C@]4(C)[C@@]3(F)[C@@H](O)C[C@]2(C)[C@@]1(O)C(=O)CO`, the Z-AUC [1] was 0.337 (inactive), the Z-AUC [1, 4] was 1.75 and the Z-AUC ([1]; measured here: PEO4 Z-AUC) was 0.58. For the same molecule, the z-score [2, 5] was 0.745, the z-score [2, 6] was 0.108 and the z-score [2, 7] was -1.45.
In the case of `Cc1cc(NC(=O)Nc2ccc(N(C)C)cc2)c2cc(F)cc(F)c2n1`, the Z-AUC [1] is reported as -0.154 (inactive), the Z-AUC [1, 4] is reported as -0.66 and the Z-AUC ([1]; measured here: PEO4 Z-AUC) is reported as -0.472. For the same molecule, the z-score [2, 5] was 1.14, the z-score [2, 6] was 0.89 and the z-score [2, 7] was 1.08.
For `CC(C)(C)c1nc(-c2cccc(NS(=O)(=O)c3c(F)cccc3F)c2F)c(-c2ccnc(N)n2)s1`, the Z-AUC [1] was 1.26 (inactive), the Z-AUC [1, 4] was 1 and the Z-AUC ([1]; measured here: PEO4 Z-AUC) was 1.01.
In the case of `O=C(Nc1cccc(Cl)c1)Nc1ncc(CCNc2ncnc3ccsc23)s1`, the Z-AUC [1] is reported as -0.664 (inactive), the Z-AUC [1, 4] is reported as -1.1 and the Z-AUC ([1]; measured here: PEO4 Z-AUC) is reported as -1.17.
For `CC1=C(C(=O)Nc2cc3cn[nH]c3cc2F)C(c2ccc(C(F)(F)F)cc2)CC(=O)N1` (configuration not stated), the Z-AUC [1] was -0.362 (inactive), the Z-AUC [1, 4] was -0.272 and the Z-AUC ([1]; measured here: PEO4 Z-AUC) was -0.273. For the same molecule, the z-score [2, 5] was 0.673, the z-score [2, 6] was 0.25 and the z-score [2, 7] was 0.771.
For `CN1CC(=O)NC1=NC(=O)Nc1cccc(Cl)c1`, the Z-AUC [1] was 0.638 (inactive), the Z-AUC [1, 4] was 0.15 and the Z-AUC ([1]; measured here: PEO4 Z-AUC) was 0.317.
With `Nc1ncnc2c1ncn2[C@@H]1O[C@H](CO)[C@@H](O)[C@@H]1O` the Z-AUC [1] was 1.52 (inactive), the Z-AUC [1, 4] was 0.934 and the Z-AUC ([1]; measured here: PEO4 Z-AUC) was 0.856.
For `NS(=O)(=O)c1cc(Cl)c(Cl)c(S(N)(=O)=O)c1`, the activity, negative = inhibition ([3]; parasite line A) was 1.59% (inactive) and the activity, negative = inhibition ([3]; parasite line B) was 6.65% (inactive).
With `C=C1c2cccc(O)c2C(O)=C2C(=O)[C@@]3(O)C(O)=C(C(N)=O)C(=O)[C@@H](N(C)C)[C@@H]3[C@@H](O)[C@H]12` the activity, negative = inhibition ([3]; parasite line A) was -22.9% (inactive) and the activity, negative = inhibition ([3]; parasite line B) was -19.4% (inactive).
With `Clc1ccc(COC(Cn2ccnc2)c2ccc(Cl)cc2Cl)c(Cl)c1` (configuration not stated) the Potency ([3]; parasite line B) was 2.82 µM (active).
`C[C@]12CCC3=C4CCC(=O)C=C4CC[C@@H]3[C@H]1CC[C@@]2(O)CC#N` gave a z-score [2, 5] of 0.693, a z-score [2, 6] of 0.709 and a z-score [2, 7] of -0.023.
Work on `CC[C@H]1OC(=O)[C@H](C)[C@@H](O[C@H]2C[C@@](C)(OC)[C@@H](O)[C@H](C)O2)[C@H](C)[C@@H](O[C@@H]2O[C@H](C)C[C@H](N(C)C)[C@H]2O)[C@](C)(O)C[C@H](C)C(=NOCOCCOC)[C@H](C)[C@@H](O)[C@]1(C)O` yielded a z-score [2, 5] of 1.24, a z-score [2, 6] of -0.315 and a z-score [2, 7] of 0.696.
`CCN1C[C@H](C)n2c(c(O)c3c(=O)n(Cc4ccc(F)c(Cl)c4)nc(C(=O)NC)c32)C1=O` gave a z-score [2, 5] of 0.808, a z-score [2, 6] of 0.545 and a z-score [2, 7] of 2.87.
Work on `CC(=O)OCC(=O)[C@@]12OC(C)(C)O[C@H]1C[C@H]1[C@@H]3C[C@H](F)C4=CC(=O)C=C[C@]4(C)[C@@]3(F)[C@@H](O)C[C@@]12C` yielded a z-score [2, 5] of 0.123, a z-score [2, 6] of 0.68 and a z-score [2, 7] of 0.0965.
In the case of `CCCCCOC(=O)Nc1nc(=O)n([C@@H]2O[C@H](C)[C@@H](O)C2O)cc1F` (some centres not stated), the z-score [2, 5] is reported as 0.259, the z-score [2, 6] is reported as 0.348 and the z-score [2, 7] is reported as 0.317.
`C=CC[N+]1([C@H]2C[C@H]3[C@@H]4CC[C@H]5C[C@H](O)[C@@H](N6CCOCC6)C[C@]5(C)[C@@H]4CC[C@]3(C)[C@H]2OC(C)=O)CCCC1` gave a z-score [2, 5] of 0.798, a z-score [2, 6] of 0.675 and a z-score [2, 7] of 0.368.
With `CO[C@H]1/C=C\O[C@@]2(C)Oc3c(C)c(O)c4c(O)c(c(C=NN5CCN(C6CCCC6)CC5)c(O)c4c3C2=O)NC(=O)C(C)=CC=C[C@H](C)[C@H](O)[C@@H](C)[C@@H](O)[C@@H](C)[C@H](OC(C)=O)[C@H]1C` the Potency ([2]; TFE3-RCC UOK109 viability) was 0.105 µM (active), the z-score [2, 5] was -1.72 and the z-score [2, 6] was -2.38. It also gave a z-score [2, 7] of -2.93.
`CCNC(=O)[C@H]1O[C@@H](n2cnc3c(N)nc(NCCc4ccc(CCC(=O)O)cc4)nc32)[C@H](O)[C@H]1O` showed a z-score [2, 5] of 0.882, a z-score [2, 6] of 0.527 and a z-score [2, 7] of 0.68.
For `FC(F)(F)c1ccc(C=Cc2nc(COc3ccc(CCCCn4ccnn4)cc3)co2)cc1`, the Potency ([2]; TFE3-RCC UOK109 viability) was 0.00296 µM (active), the z-score [2, 5] was -2.19 and the z-score [2, 6] was -1.14. It also gave a z-score [2, 7] of -1.58.
In the case of `COc1c(C)c2c(c(O)c1CC=C(C)CCC(=O)OCCN1CCOCC1)C(=O)OC2`, the Potency ([3]; parasite line A) is reported as 7.94 µM (active), the Potency ([3]; parasite line B) is reported as 10 µM (active) and the Potency (3D7) is reported as 11.2 µM (active). For the same molecule, the Potency (7G8) was 4.47 µM (active), the Potency (AA1029) was 10 µM (active) and the Potency (AS120) was 7.94 µM (active). For the same molecule, the Potency (ATS189) was 7.94 µM (active) and the Potency (ATS95) was 7.94 µM (active).
